Measured values published in PubChem BioAssay (NCATS).
Results filed as inconclusive are left out. Calls of active or inactive are those of the source. Calls follow the shape of the dose curve; as a rule, active = well fitted curve in the direction sought with a large enough effect; inconclusive = small, poorly fitted or top-dose-only effect, or another doubt; inactive = no such curve, though single readings can be large; an effect the other way counts as inactive or inconclusive.

Assays:
[1] = biological target: Cellular tumor antigen p53 (Homo sapiens) (UniProt P04637); experiment: Primary qHTS for small molecule compounds that upregulate eGFP-tagged delta133p53alpha (in N-terminal) cells. (AID 2060322); settings: NCI-H358 eGFP-delta133p53alpha fluorescence, 24 h; activation: stronger effect = higher value;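 also: cells pre-induced with doxycycline then dosed without doxycycline; series mostly up to about 56 µM; 0% = DMSO vehicle and 100% = reference activator; nearly all actives have a fitted effect of over 75% in size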
Sequence of Cellular tumor antigen p53 (Homo sapiens) (P04637 whole entry, looked up): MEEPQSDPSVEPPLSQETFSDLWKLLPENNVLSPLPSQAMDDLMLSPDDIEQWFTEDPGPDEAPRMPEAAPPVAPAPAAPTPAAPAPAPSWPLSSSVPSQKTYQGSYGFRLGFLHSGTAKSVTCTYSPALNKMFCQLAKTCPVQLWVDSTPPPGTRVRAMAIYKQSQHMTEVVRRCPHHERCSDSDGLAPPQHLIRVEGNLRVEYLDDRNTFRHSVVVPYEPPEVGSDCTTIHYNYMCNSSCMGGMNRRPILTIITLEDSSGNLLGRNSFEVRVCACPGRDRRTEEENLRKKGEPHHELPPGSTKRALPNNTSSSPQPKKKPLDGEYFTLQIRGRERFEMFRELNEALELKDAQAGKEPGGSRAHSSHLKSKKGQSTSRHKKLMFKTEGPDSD
Method in brief: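 NCI-H358 cells pre-induced 24 h with 10 ng/ml doxycycline for eGFP-delta133p53alpha, plated dox-free and exposed 24 h at 37C to titrated compounds. Fixed, Hoechst-stained; gated GFP peak intensity by laser scanning cytometry, normalized to DMSO (0%) and 57.5 uM 5-azacytidine (100%).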

[2] = biological target: Aldehyde dehydrogenase, mitochondrial (Homo sapiens) (UniProt P05091); experiment: qHTS for Inhibitors of the Aldehyde Dehydrogenase Family (ALDH2) Primary screen (AID 2061308);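 also: plate controls were vehicle for no effect and reference inhibitor for full effect; nearly all actives have a fitted effect of over 55% in size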
[3] = biological target: Retinaldehyde dehydrogenase 3 (Homo sapiens) (UniProt P47895); experiment: qHTS for Inhibitors of the Aldehyde Dehydrogenase Family (ALDH1A3) Primary screen (AID 2061315);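 also: plate controls were DMSO vehicle for no effect and reference inhibitor for full effect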

C=C(CCC1C(C)(O)CCC2C(C)(C)C(O)CCC12C)C(O)CO (centres undefined)
inactive: activation [1] -7.14% | Potency [2] | Potency [3]

CC(=O)OC1C(OC(=O)c2ccccc2)C2C(C)(C)CCC(OC(C)=O)C2(C)C23CCC(C)(C2)C(=O)CC13 (centres undefined)
inactive: activation [1] -14.5% | Potency [2] | Potency [3]

COC(=O)C1=COC(O[C@@H]2O[C@H](CO)[C@@H](O)[C@H](O)[C@H]2O)[C@H]2[C@@H]1[C@H](OC(=O)CCc1ccc(O)cc1)C[C@]2(C)O (some centres undefined)
inactive: activation [1] 21.4% | Potency [2] | Potency [3]

CCOC(=O)C(CCc1ccccc1)NC(C)C(=O)N1Cc2ccccc2CC1C(=O)O (centres undefined)
inactive: activation [1] -13.4% | Potency [2] | Potency [3]

C[C@H]1C[C@H]2[C@@H]3CCC4=CC(=O)C=C[C@]4(C)[C@@]3(F)[C@@H](O)C[C@]2(C)[C@@]1(O)C(=O)COP(=O)(O)O
inactive: activation [1] 1% | Potency [2] | Potency [3]

COc1ccc(-n2c(=O)[nH]c3cc(C(=O)NCc4ccc(Cl)cc4)sc3c2=O)nc1OC
inactive: activation [1] -16.1% | Potency [2] | Potency [3]

CCCO[C@@H]1O[C@H](CO)[C@@H](O)[C@H](O)[C@H]1O[C@@H]1OC[C@@H](O)[C@H](O)[C@H]1O
inactive: activation [1] -15.3% | Potency [2] | Potency [3]

CC(=O)O[C@@H]1[C@H](O[C@@H]2O[C@H](CO)[C@@H](O)[C@H](O)[C@H]2O)[C@@H](O[C@@H]2O[C@@H](C)[C@H](O)[C@@H](O[C@@H]3O[C@H](CO)[C@@H](O)[C@H](O)[C@H]3O)[C@H]2O)[C@H](OC(=O)C23CCC4(C)C(=CCC5C6(C)CC(O)C(O[C@@H]7O[C@H](C(=O)O)[C@@H](O)[C@H](O)[C@H]7O)C(C)(C(=O)O)C6CCC54C)C2CC(C)(C)CC3O)O[C@@H]1C (some centres undefined)
inactive: activation [1] 22.9% | activity change, negative = inhibition [2] -6.27% [at 11.2 µM] | activity change, negative = inhibition [3] -5.68% [at 11.2 µM]

O=C1OC(c2ccc(O)cc2)C(O)=C1Cc1ccccc1 (centres undefined)
inactive: activation [1] -3.82% | Potency [2] | Potency [3]

CO[C@H]1C[C@@H]2CC[C@@H](C)[C@@](O)(O2)C(=O)C(=O)N2CCCC[C@H]2C(=O)O[C@H]([C@H](C)C[C@H]2CC[C@@H](OP(C)(C)=O)[C@H](OC)C2)CC(=O)[C@H](C)/C=C(\C)[C@@H](O)[C@@H](OC)C(=O)[C@H](C)C[C@H](C)/C=C/C=C/C=C/1C
inactive: activation [1] 11% | Potency [2] | Potency [3]

C[C@@]12C[C@]3(O)O[C@H](O1)[C@]1(COC(=O)c4ccccc4)[C@H]3C[C@@]12O[C@@H]1O[C@H](COC(=O)c2ccccc2)[C@@H](O)[C@H](O)[C@H]1O
inactive: activation [1] -5.34% | Potency [2] | Potency [3]

O=C(Nc1nnc(-c2ccc3c(c2)OCCO3)o1)C1CCCCC1
inactive: activation [1] -8.33% | Potency [2] | Potency [3]

COc1c2c(c(C)c3c1C(=O)OC3)OC1(C)CC(O)C34OC(OC)(OC3(C)C)C(O)CC4(C)C1C2 (centres undefined)
inactive: activation [1] -2.29% | Potency [2] | Potency [3]

COc1ccc(C2(O)c3ccccc3NC(=O)C2O)cc1 (centres undefined)
inactive: activation [1] -3.82% | Potency [2] | Potency [3]

C/C=C(\C)C(=O)OC1CC2C(CC=C3CC(OC4CC(OC)C(OC5CC(OC)C(OC6CC(OC)C(OC7CC(OC)C(OC8CC(OC)C(OC9OC(CO)C(O)C(O)C9O)C(C)O8)C(C)O7)C(C)O6)C(C)O5)C(C)O4)CCC32C)C2(O)CCC(C(C)=O)C12C (centres undefined)
inactive: activation [1] -13% | activity change, negative = inhibition [2] 14.2% [at 11.2 µM] | activity change, negative = inhibition [3] 17.2% [at 11.2 µM]

OC[C@@]1(O)CO[C@H](OC[C@H]2O[C@@H](OC(CCCCc3ccc(O)cc3)CCc3ccc(O)cc3)[C@H](O)[C@@H](O)[C@@H]2O)[C@@H]1O (some centres undefined)
inactive: activation [1] -1.53% | Potency [2] | Potency [3]

CC1CCC2(C(=O)OC3OC(CO)C(O)C(O)C3O)CCC3(C)C(=CCC4C5(C)CCC(O)C(C)(CO)C5CCC43C)C2C1(C)O (centres undefined)
inactive: activation [1] -6.87% | Potency [2] | Potency [3]

CC1(C)CC[C@]23CO[C@@]4(CCC5[C@@]6(C)CC[C@H](O[C@@H]7OC[C@H](O[C@@H]8O[C@H](CO)[C@@H](O)[C@H](O)[C@H]8O[C@@H]8OC[C@@H](O)[C@H](O)[C@H]8O)[C@H](O)[C@H]7O)[C@@](C)(CO)C6CC[C@@]5(C)[C@]4(C)CC2=O)[C@@H]3C1 (some centres undefined)
inactive: activation [1] 18.3% | Potency [2] | Potency [3]
